# Only a selection was taken, and hits are over-represented in it overall.
# hDAT+cocaine – changed hDAT dopamine uptake under cocaine IC80, either direction, primary screen, cocaine antagonist project, cell-based, LLC-PK1 hDAT, [14C]-dopamine uptake, MLSMR | B-score at 10 µM | 1.3% of 110,000 active | LLC-PK1 hDAT cells, [14C]-dopamine uptake with cocaine IC80; actives deviate in either direction | Sodium-dependent dopamine transporter (Homo sapiens), Q01959;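 active = Z score or B-score, a plate-position-corrected score, falls beyond the plate's 99.7% confidence bounds, in either direction; inactive = both scores lie inside the 99.7% bounds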
# Target sequence (Q01959 whole entry, looked up): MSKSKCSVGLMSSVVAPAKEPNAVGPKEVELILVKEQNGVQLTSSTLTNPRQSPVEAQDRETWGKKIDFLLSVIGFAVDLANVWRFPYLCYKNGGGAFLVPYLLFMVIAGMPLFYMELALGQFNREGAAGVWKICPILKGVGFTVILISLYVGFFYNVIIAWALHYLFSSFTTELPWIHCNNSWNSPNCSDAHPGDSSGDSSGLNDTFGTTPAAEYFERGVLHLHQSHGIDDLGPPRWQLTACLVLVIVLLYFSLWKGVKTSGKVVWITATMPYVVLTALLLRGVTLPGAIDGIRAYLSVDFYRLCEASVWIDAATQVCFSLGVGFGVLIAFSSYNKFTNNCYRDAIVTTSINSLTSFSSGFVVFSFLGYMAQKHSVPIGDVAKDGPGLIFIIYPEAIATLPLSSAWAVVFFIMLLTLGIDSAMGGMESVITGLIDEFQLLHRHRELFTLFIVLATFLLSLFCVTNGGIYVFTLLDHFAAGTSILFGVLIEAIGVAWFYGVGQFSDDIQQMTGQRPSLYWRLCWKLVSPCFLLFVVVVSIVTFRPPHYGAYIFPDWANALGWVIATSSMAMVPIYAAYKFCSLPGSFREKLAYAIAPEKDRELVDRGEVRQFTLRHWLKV
# D1 mod – D1 CRE-luciferase signal change, two-sided – cell-based, HEK293 D1, dopamine EC30, D1 allosteric modulator project, primary screen; dopamine EC30 potentiation; actives deviate in either direction; B-score at 10 µM; 5.9% of 58,000 active; AID 641, 2007;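 active = luminescence count or its row- and column-corrected plate score outside the 99.7% band of the plate's sample wells, on either side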
# EphB4 antag – EphB4-ephrin-B2 interaction antagonists, primary screen, biochemical, TNYL-RAW peptide probe, fluorescence polarization. Ephrin type-B receptor 4 (Homo sapiens), P54760. EphB4 LBD / TNYL-RAW-Alexa532 peptide. 0.15% of 97,000 active. inhibition, % at 7 µM;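 active = inhibition above the screen-wide mean inhibition plus 3 SD, cut at about 15% in these data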
# D1 PAM confirm – D1 receptor positive allosteric modulators, retest, confirmation, cell-based, HEK293 D1, CRE-luciferase, duplicate. AID 642, 2007. 88% of 2,200 active. luminescence at 10 µM. dopamine EC30 potentiation; active compounds read high. shares compounds with D1 mod;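 active = luminescence in either of two replicates above the same-plate mean plus 3 SD of the low-dose dopamine control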
# D1 ag no DA – D1 receptor agonism without dopamine, confirmation, mechanism study for D1 allosteric modulator project, cell-based, HEK293 D1, CRE-luciferase, secondary assay 1 | shares compounds with D1 mod | luminescence, no dopamine; active compounds read high | luminescence at 10 µM | 0.8% of 1,900 active; in the data active = luminescence above about 3900
# Isoprot counter – alters isoproterenol CRE-luciferase response in HEK293 cells. shares compounds with D1 mod. AID 647. HEK293 D1 CRE-luciferase, isoproterenol EC30 counter-screen. calls only at 10 µM. 63% of 2,200 active;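 active = luminescence in either replicate above plate mean of wells with a partly effective reference agonist dose plus 3 SD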;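 also: isoproterenol raises cAMP through native beta-adrenoceptor Gs so signal bypasses D1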
# Hits are given with their value; n = inactive; x = no result shown; + = active, no number; [ ] = another dose, or the depositor's remark.
SMILES,hDAT+cocaine,D1 mod,EphB4 antag,D1 PAM confirm,Isoprot counter,others
Cc1ccccc1COC[C@H](CC(C)C)N1CCN(C(=O)c2cccc(C(F)(F)F)c2)CCC1=O,n,x,x,x,x,
FC(F)(F)c1cc(-c2ccco2)nc(NCc2cccs2)n1,n,x,n,x,x,
CC(C)c1ccc(N(C(=O)C(F)(F)F)C(C(=O)NC2CCCCC2)c2ccncc2)cc1 (stereo unspecified),n,x,n,x,x,
CNC(=O)/C(=C\c1ccc([N+](=O)[O-])cc1)NC(C)=O,x,x,n,x,x,
CC1(C)c2[nH]c3ccccc3c2C[C@H]2C(=O)N(Cc3ccc(F)cc3)C(=O)N21,n,x,x,x,x,
COc1ccc(-c2csc(Cc3nnc4n3CCCCC4)n2)cc1OC,n,20,n,24836,+,D1 ag no DA=n
CC(C)(C)NC(=O)NC(=O)COC(=O)c1cc(=O)[nH]c2ccccc12,n,x,n,x,x,
COc1cc2c(C(=O)NCc3ccccn3)cn(C)c(=O)c2cc1OC,n,n,n,x,x,
CC(C)C1C(C#N)=C(N)Oc2n[nH]c(-c3ccccc3)c21 (stereo unspecified),n,3.8,n,13728,n,D1 ag no DA=n
Fc1ccc(-c2cc(C(F)(F)F)nc(NCC3CCCO3)n2)cc1 (stereo unspecified),n,5.52,x,8052,n,
O=S(=O)(c1cccs1)N1CN(Cc2cccs2)c2nc3ccccc3nc21,n,3.8,n,15624,+,D1 ag no DA=n
Cn1c(=O)c2c(nc(/C=C/c3cccc(Cl)c3)n2C)n(C)c1=O,n,x,x,x,x,
Cc1sc(/N=C/c2ccccc2O)c(C#N)c1C,x,x,n,x,x,
Fc1ccc(-c2nc3nc4ccccc4nc3n2Cc2ccco2)cc1,n,n,n,x,x,
CC(=O)Nc1cccc(NC(=O)c2c(-c3c(Cl)cccc3Cl)noc2C)c1,n,x,n,x,x,
Cc1noc(C)c1CSc1nc2[nH]ncc2c(=O)n1-c1ccccc1,n,11,n,14168,+,D1 ag no DA=n
Cc1ccc2[nH]c(=O)c(CN(Cc3ccc4c(c3)OCO4)Cc3nnnn3Cc3ccco3)cc2c1,n,n,n,x,x,
CC(=O)N1[C@H](Cc2ccccc2)C=C[C@]1(C)C(=O)NCc1ccccn1,n,x,x,x,x,
COCCCNc1c2c3c(cccc3[nH]c1=O)C(=O)c1ccccc1-2,n,3,48[fluorescence artefact?],8772,n,D1 ag no DA=n
COc1ccc(/C=N/NC(N)=S)cc1OC(=O)c1cccc2ccccc12,n,x,n,x,x,
CCn1c(COc2ccccc2)nnc1SCC(=O)CC(=O)Nc1ccccc1OC,n,n,n,x,x,
C=C1CCN([C@@H](CC(C)C)C(=O)NCc2ccco2)S(=O)(=O)c2ccccc21,n,x,x,x,x,
CCn1ncc(C2=NOC(C(=O)Nc3ccc(C)cc3)C2)c1C (stereo unspecified),n,x,n,x,x,
CC(C)(C)C(=O)Nc1ccc(C(=O)NNC(=O)Cc2ccccc2)cc1,n,x,n,x,x,
COc1cccc(C2=CC(c3cccs3)n3nnnc3N2)c1 (stereo unspecified),n,x,n,x,x,
SMILES,hDAT+cocaine,D1 mod,EphB4 antag,D1 PAM confirm,Isoprot counter,others
NC(=O)C1(N2CCCCC2)CCN(Cc2ccccc2Cl)CC1,n,n,n,x,x,
CCOc1ccc(C(Nc2ccc(C)cc2)P2(=O)OCCC(C)O2)cc1 (stereo unspecified),n,x,n,x,x,
CCC(Sc1nc(-c2ccccc2)c(C#N)c(=O)[nH]1)C(=O)Nc1nnc(C)s1 (stereo unspecified),n,x,n,x,x,
O=C(c1ccc(S(=O)(=O)N2CCOCC2)cc1)N1CCN(c2ccc(F)cc2)CC1,n,3.33,n,n,n,D1 ag no DA=n
Cc1nc(Nc2ccc3c(c2)OCO3)c2oc3ccccc3c2n1,n,x,n,x,x,
CCn1cc(C(=O)NCCCN(C)c2ccccc2)c(=O)c2cc(S(=O)(=O)N(C)C)ccc21,n,5.6,x,8908,+,D1 ag no DA=n
CC(C)CC(=O)NC(=S)Nc1ccccc1C(=O)Nc1ccccc1,n,x,n,x,x,
Cc1nnc(NC(=O)CSc2nnc(Cc3cccn3C)n2CCc2ccccc2)s1,n,n,n,x,x,
CCOC(=O)c1c(-c2ccncc2)csc1N,n,6.8,n,14984,n,D1 ag no DA=n
N#CC(C(=O)NC1CCCCC1)c1nc2ccccc2nc1N1CCCCC1 (stereo unspecified),x,n,x,x,x,
O=C(Oc1cccnc1)c1cccc(Cl)c1,n,n,n,x,x,
O=S(=O)(c1ccc2oc3ccccc3c2c1)N1CCOCC1,n,x,n,x,x,
CCn1cc(C(=O)NCc2ccc3c(c2)OCO3)c(=O)c2cc(S(=O)(=O)N3CCOCC3)ccc21,n,3.7,n,10664,+,D1 ag no DA=n

# From PubChem BioAssay
